Laboratory results published in PubChem BioAssay AID651804 (National Center for Advancing Translational Sciences (NCATS), 2012).
In all, about 1,200 compounds went through this assay and about 20 (2%) were called active. Roughly 23% stayed inconclusive and do not appear here. The entries come from a sample that favours actives as a whole. A number with no mark means an inactive call. Calls follow the shape of the dose curve; as a rule, active = well fitted inhibition curve with a large enough effect; inconclusive = small, poorly fitted or top-dose-only effect; inactive = no such curve, though single readings can be large or run the other way.

Each compound was assayed against Transcriptional regulator ERG (Homo sapiens) (UniProt P11308) (assay: qHTS for Small Molecule Inhibitors of the ERG Ets/DNA interaction: HTRF assay against cherry picks). Settings: His-ERG Ets domain with biotin-DNA; series mostly up to 154 µM; activity change, negative = inhibition: at the top concentration.
Description: The Ets family of proteins is a family of ~30 conserved transcription factors defined by the presence of an ~85 amino acid domain referred to as the Ets domain, which mediates sequence-specific DNA binding to a core DNA element GGAA/T.The Ets family member ERG has been linked to several neoplasms. […] More extensive studies of the effects of over-expression of ERG in prostate cells have recently been carried out and have shown that over-expression of ERG results in increased invasion. […] We will carry out a high throughout screen to identify inhibitors of the interaction between ERG and DNA using a fluorescence polarization (FP) assay with a His-tagged ERG Ets domain and fluorescently-labeled DNA probes to develop small molecule inhibitors of this interaction as probes to test this hypothesis and lay the groundwork for the development of targeted therapies against ERG. This is the counterscreen against the cherry picks. NIH Molecular Libraries Probe Production Network [MLPCN] NIH Chemical Genomics Center [NCGC] Grant: NS066464 PI Name: John Bushweller, University of Virgina
2 ul of protein solution (200 nM ERG domain in 300mM KCl, 50mM Tris-HCl, 1mM EDTA, 1mM DTT, pH 7.5); 20 nl Control plate and compound library plate; 2 ul of 200 nM biotin-DNA; incubate for 10 min at RT; 1 ul of anti-His antibody conjugated to the long-life fluorescent cryptate donner […] (5ng/ul) and streptavidin conjugated to the acceptor compound […] (0.2 ng/ul) mix; incubate 10 min and measure FRET (Excitation = 320 nm, Emission = 615, 665 nm).
Potency is read from the fitted curve at half-maximal effect.

Sequence of Transcriptional regulator ERG (Homo sapiens) (P11308 whole entry, looked up, the tested form may be a part): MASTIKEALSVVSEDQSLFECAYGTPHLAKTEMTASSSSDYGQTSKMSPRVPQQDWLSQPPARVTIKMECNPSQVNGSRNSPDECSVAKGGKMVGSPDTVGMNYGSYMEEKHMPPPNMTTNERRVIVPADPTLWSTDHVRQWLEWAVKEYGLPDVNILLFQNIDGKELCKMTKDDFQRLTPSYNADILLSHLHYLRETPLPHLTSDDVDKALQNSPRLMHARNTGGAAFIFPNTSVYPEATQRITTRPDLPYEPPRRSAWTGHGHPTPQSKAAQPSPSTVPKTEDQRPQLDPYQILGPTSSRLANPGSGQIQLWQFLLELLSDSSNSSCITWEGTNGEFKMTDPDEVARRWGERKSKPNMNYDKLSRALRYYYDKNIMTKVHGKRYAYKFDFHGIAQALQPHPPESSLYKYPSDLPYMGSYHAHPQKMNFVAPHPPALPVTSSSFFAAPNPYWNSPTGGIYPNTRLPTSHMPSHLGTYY

Compound	activity change, negative = inhibition [%]	Potency
Cc1c(NC(=O)c2cc(-n3cnnc3)ccc2Cl)cccc1-c1nc2ccccc2s1	-29.4	
Cc1sc2nc(CSC(C)C(=O)Nc3ccc(C(N)=O)cc3)[nH]c(=O)c2c1C (centres undefined)	-40.4	
Cc1cc2[nH]c3c(c[n+](C)c4ccccc34)c2cc1C		3.55 µM (active)
O=S(=O)(c1ccccc1)c1cnc(-c2cccnc2)nc1-c1ccccc1	-15.6	
O=c1oc2ccccc2cc1-c1cn2cc(Cc3ccc(F)cc3)sc2n1	-3.08	
CC(NC(=O)c1ccco1)c1nc(-c2ccc(C(C)(C)C)cc2)no1 (centres undefined)	-19.6	
COc1ccc(S(=O)(=O)N2CCCC(C(F)(F)F)C2)cc1 (centres undefined)	-24	
N#Cc1c(SCc2c(Cl)cccc2Cl)nc(N)[nH]c1=S	-36.5	
O=C(NCCCc1ccccc1)C(=O)NCC1OCCN1S(=O)(=O)c1cc(F)ccc1F (centres undefined)	-21.2	
CS(=O)(=O)N(CC(=O)Nc1ccccc1)c1cccc(Cl)c1Cl	1.01	
CSc1nc(-c2ccc(Cl)cc2)nn1C(=O)c1ccccc1	-19.6	
CCCC(NC(=O)C(C)Sc1nnnn1C1CC1)c1ccccc1 (centres undefined)	-15.9	
Cc1nccn1C[C@@H]1CCc2c(c3ccccc3n2C)C1=O	-12.8	
O=c1[nH]c2cc(F)ccc2c2ccc(F)cc12	-28.4	
COc1ccc(Nc2ncnc3sccc23)cc1OC	-22.8	
Nc1ccccc1S(N)(=O)=O	-1.75	
O=C(NCc1ccc(F)cc1F)c1cc(COc2c(F)cccc2F)on1	8.28	
CCn1ccc2c(OCC(=O)Nc3ccc(C(C)=O)cc3)cccc2c1=O	-14.2	
CN(C)C=NC(=O)c1cc(C(=O)c2ccc(Cl)cc2)c[nH]1	-14.1	
Cc1ccc2oc(-c3ccc(NC(=O)CC(C)C)cc3)nc2c1	-28	
CCCCn1c(N)c(N(CC(C)C)C(=O)c2ccc(S(=O)(=O)N3CCC(C)CC3)cc2)c(=O)[nH]c1=O	-4.46	
Cn1nc(C(F)(F)F)c(C#N)c1N1CCN(c2ccccn2)CC1	-25.8	
Cc1cc(C)nc(N2CCCC(C(=O)Nc3ccc(F)cc3)C2)n1 (centres undefined)	0.212	

Compound	activity change, negative = inhibition [%]	Potency
NC(=O)c1ccccc1NCC(=O)c1ccc(F)cc1	-21.6	
COc1cccc(-c2nn(C)c3sc(C(=O)NCc4ccc(OC)cc4OC)cc23)c1	1.17	
COc1ccccc1NS(=O)(=O)c1ccc(C)c(NC(=O)c2c(C)noc2C)c1	-24.5	
CCOC(=O)C(CC)Sc1ccc2nnc(-c3cccnc3)n2n1 (centres undefined)	-10.8	
Cc1cc(C(=O)COC(=O)C23CC4CC(CC(O)(C4)C2)C3)c(C)n1C	-28.2	
CCc1nn2c(=O)cc(CSCC(=O)Nc3ccccc3F)nc2s1	-2.81	
Cc1ccc(C(=O)N2CCCCC2C(=O)O)cc1S(=O)(=O)N1CCCCC1 (centres undefined)	-26.3	
COC(=O)C(CCSC)NC(=O)c1cc2c(n(-c3ccccc3)c1=O)CC(C)(C)CC2=O (centres undefined)	-23.7	
COc1cc(NC(=O)COC(=O)CNC(=O)C2CCCCC2)cc(OC)c1	-17.5	
Cc1cc(OCc2cc3c(cc2Cl)OCO3)c2c(C)cc(=O)oc2c1	-3.98	
O=C(Nc1ccccc1)Nc1ncc([N+](=O)[O-])s1		39.8 µM (active)
O=C(Cc1csc(-c2ccccc2)n1)NCc1ccc(F)cc1	-25.8	
COc1ccc(NC(=O)CSc2nc(C)c3c(c2C#N)CCCC3)cc1	-22.1	
COc1ccc(C(c2c(C)n(C)n(-c3ccccc3)c2=O)c2c(C)n(C)n(-c3ccccc3)c2=O)c(OC)c1OC	-25.1	
CC1CCN(S(=O)(=O)c2ccc(Cl)s2)CC1	-23	
O=C(Nc1ccccc1Br)c1ccccc1-c1ccccc1	-19	
Cc1cc(N)ccc1-n1c(C)ccc1C	-13.7	
COC(=O)c1c(C(=O)OC)c(-c2ccc(OC)cc2)n2c1CS(=O)C2 (centres undefined)	-14.5	
COC(=O)c1ccccc1SC(CC(=O)c1ccccc1)c1ccc(F)cc1 (centres undefined)	-9.34	
Cc1cc(=O)oc2cc(OCC(=O)OCC(=O)Nc3ccc(C(C)C)cc3)ccc12	-4.51	
CCOc1cc(NC(=S)NCC(C)C)c(OCC)cc1NC(=O)c1ccco1	-29	
COC(=O)c1ccccc1NC(=O)c1cc(C2CC2)on1	-14.3	
O=C1C(SCCO)=C(SCCO)C(=O)c2ccccc21		50.1 µM (active)

Compound	activity change, negative = inhibition [%]	Potency
COc1ccc(C(=O)c2cccc(C(=O)c3ccc(OC)c(C)c3)c2)cc1C	-25.7	
O=C(/C=C/c1ccc([N+](=O)[O-])cc1)NCc1ccco1		28.2 µM (active)
CC(Oc1ccc(C(=O)c2ccc(F)cc2)cc1)C(=O)N1CCOCC1 (centres undefined)	-25.3	
CNCCCOc1cc(C)cc(C)c1C	-21.6	
CCn1nc(C)c(CNC(=O)c2cc(COc3ccccc3SC)on2)c1C	-14.4	
O=C(C[C@H]1C/C=C\CC[C@@H](Cc2ccc(F)cc2)C(=O)OC[C@H]2CCCN2C1=O)N[C@H](CO)Cc1ccccc1	-13.8	
Cc1cc(C)cc(N(C(=O)c2csnn2)C(C(=O)NC(C)(C)C)c2ccncc2)c1 (centres undefined)	-28.2	
Cc1ccccc1-n1c(=O)n(CCc2ccccc2)c(=O)c2[nH]cnc21	-2.33	
Cc1cc(C)nc(N2C(=O)CC(Cc3ccc(Cl)cc3)C2=O)n1 (centres undefined)	-18.5	
O=C(NCCCc1ccccc1)C(=O)NCC1OCCN1S(=O)(=O)c1ccccc1 (centres undefined)	-28.9	
COc1ccc(-c2cccc(NS(=O)(=O)c3cc([N+](=O)[O-])ccc3C)c2)nn1	-26.3	
Cc1ccc(NC(=O)CSc2nc3ccccc3c3nc(CCn4c(C)nc5ccccc54)nn23)cc1F	-14.4	
CCC(c1nnnn1Cc1ccc(F)cc1)N1CCN(C)CC1 (centres undefined)	-23.8	
Cc1nc(Nc2cccc(F)c2)c2oc3ccccc3c2n1	-29.2	
CCOCCn1c(CN2CCCCC2)nc2c1c(=O)n(C)c(=O)n2C	-23	
CC1(C)C2CCC1(C)C(NCC(O)COc1ccc(C#N)cc1)C2 (centres undefined)	-2.02	
O=C(Nc1cc(-c2nc3cc(Cl)ccc3o2)ccc1Cl)c1cccs1	111	
CCOc1ccc(NS(=O)(=O)c2ccc(NC(C)=O)c(OC)c2)cc1	-24.9	
CC(C)CCN1CCN(C2CCN(c3ccc4c(c3)OCO4)CC2)CC1CCO (centres undefined)	-10.5	
O=C1c2ccccc2C(=O)c2c1ncn2-c1ccccc1		15.8 µM (active)
COc1cc(CCC(=O)Nc2ccc(Br)c(C(F)(F)F)c2)cc(OC)c1OC	-23.7	
O=C(O)CC(c1cccc2ccccc12)N1Cc2ccccc2C1=O (centres undefined)	-11.1	
COC(=O)C(C)Sc1ccc2nnc(CCNS(=O)(=O)c3ccc(C)cc3)n2n1 (centres undefined)	-21.9	
